Hits are enriched below; roughly 3.9% of the tested compounds scored in any of these assays.
SARS 3CLpro inh: SARS-CoV 3CLpro protease inhibition; hit rate 0.14% among 290,000; P0C6X7; AID 1706; inhibition, % at 6 µM; recombinant SARS-CoV 3CLpro, quenched FRET peptide cleavage; in the data active means inhibition above about 12%
Anthrax LF inh2: inhibitors of Bacillus anthracis lethal factor protease; multiplex microsphere protease cleavage assay, LF; inhibition, % at 10 µM; hit rate 0.12% among 360,000; further: plate controls were buffer without enzyme for full effect and enzyme alone for no effect
BoNT A protease: BoNT A light chain protease inhibition; AID 588499; inhibition, % at 10 µM; multiplex microsphere protease substrate cleavage, flow cytometry; hit rate 0.17% among 360,000; further: plate controls were buffer without enzyme for full effect and enzyme alone for no effect
Autofluor counter: counter-screen for toxin protease inhibitors: compound fluorescence; hit rate 3.1% among 360,000; compound autofluorescence counterscreen, microsphere flow cytometry; hits give high values; AID 624483; fluorescence intensity (no concentration beside the values); in the data active means fluorescence intensity above about 16000; inconclusive means no clear call, values can overlap the other calls
CCHF vOTU inh: CCHFV vOTU protease inhibition | Pep-AMC fluorescence | inhibition, % at 11.5 µM | hit rate 0.55% among 370,000 | AID 651958; in the data active means inhibition above about 30%; further: 0% = vehicle wells with enzyme and 100% = no enzyme wells
BoNT F protease: inhibitors of Botulinum neurotoxin F light chain protease; Multiplex microsphere protease cleavage assay, flow cytometry; inhibition, % at 10 µM; hit rate 0.22% among 360,000; in the data active means inhibition above about 35%, passing the limit was not always enough; inconclusive means no clear call, values can overlap the other calls; further: plate controls were buffer without enzyme for full effect and enzyme alone for no effect
* hit, by the source's call; ? = inconclusive; . = not tested or not shown; ! = a repeat was not active. Unless noted, no stated cut-off is given here; in the data, active means inhibition above about 30%; inconclusive means no clear call, values can overlap the other calls; inactive means below that.

SMILES | SARS 3CLpro inh | Anthrax LF inh2 | BoNT A protease | Autofluor counter | CCHF vOTU inh | BoNT F protease
O=C(Nc1ccc(F)cc1)C(CCc1ccccc1)N1CCN(Cc2c(F)cccc2Cl)CC1 (centres undefined) | . | . | . | . | -4 | .
Cc1ccc(OCC(=O)Nc2cccc(-c3nnc(-c4ccccc4)o3)c2)c(C)c1 | -6 | -3 | ? | 21189* | -2 | 3
COc1ccc(/C=C2\SC(=O)N(CC(=O)NCCC(C)C)C2=O)cc1OC | 0 | -2 | 4 | 3482 | -2 | 43*
COC(=O)[C@]12C[C@H](CC(=O)N3CCN(C(=O)C4CC4)CC3)C(=O)N(Cc3cccc4ccccc34)C1=C[C@H](C1CCCC1)O[C@@H]2C | . | . | . | . | 6 | .
CCCCCCn1c(SCC(=O)Nc2cc(C)on2)nc2ccccc2c1=O | 6 | -3 | -2 | 16827* | 6 | -1
COc1cc(NC(=S)N2CCN(S(=O)(=O)c3ccc(C)cc3)CC2)cc(OC)c1 | 0 | 1 | 0 | 5363 | -2 | 0
Cc1ccc(-c2nnn(CC(=O)N(c3ccccc3)C(C(=O)NCC3CCCO3)c3ccc(Cl)cc3)n2)cc1 (centres undefined) | 6 | -4 | -1 | 4304 | -1 | -3
COc1cc(NS(=O)(=O)c2ccc(NC(=S)NC(=O)/C=C/c3ccco3)cc2)ncn1 | 4 | -2 | -1 | 2494 | 7 | -4
COc1ccc(-c2c(-c3cc(OC)cc(OC)c3)n(C)c3ccc(-c4ccc(S(N)(=O)=O)cc4)cc23)cc1 | . | 0 | 0 | 3425 | -19 | 2
Nc1ccc2nc(-c3cccc(-c4nc5ccc(N)cc5[nH]4)n3)[nH]c2c1 | -6 | -33 | -2 | 2947 | -2 | ?
Cc1ccc(NC(=O)CN(C)C(=O)c2cn(Cc3ccccc3)nc2-c2cccnc2)cc1 | . | -1 | 4 | 6267 | 4 | -5
COc1ccc(-c2c[n+]3c4n2CCCCC4=C(c2ccc(Br)cc2)C3)cc1 | 3 | 2 | ? | 22490* | -6 | -16
COn1c(SCc2ccc(Cl)cc2)nc2ccccc2c1=O | -2 | -12 | ? | 22710* | -1 | -5
CC(Oc1ccc(Cl)cc1Cl)c1ccnc(N)n1 (centres undefined) | 4 | -7 | 0 | 4565 | 20 | -3
O=C(Nc1nc(-c2ccccc2)cs1)C1CCCO1 (centres undefined) | -2 | -2 | ? | 9538 | -4 | -18
CCCn1nc(NC(=O)C2CCCO2)c2cc3cc(C)ccc3nc21 (centres undefined) | -4 | -1 | 0 | 21148* | -8 | -2
COc1cccc(/C=C2\CC3(OC(=O)c4ccco4)CCCN2C3)c1 (centres undefined) | . | . | . | . | 0 | .
CN1C(=O)CC(NNC(=O)c2ccc(Cl)cc2)C1=O (centres undefined) | 0 | -3 | -9 | 22298* | 2 | -10
COc1ccc(-c2nn3c(-c4ccc(F)cc4)nnc3s2)cc1 | 1 | -2 | 0 | 4063 | -1 | 2
O=C(CCNC(=O)c1ccc(Br)o1)NCc1ccc(Cl)cc1 | -7 | -1 | -1 | 20990* | -13 | -1
C=CCOc1c(Br)cc(CNc2ccc(NC(=O)C(C)C)c(OC)c2)cc1OC | 3 | -9 | ? | 20313* | 13 | 5
Cc1ccc(NC(=O)CSc2nnc(NC(=O)CN3CCOCC3)s2)cc1 | -5 | -2 | 0 | 16377* | 3 | 5
Cc1ccc(C2C(=O)N(C3CCCC3)CC(=O)N2CC2COc3ccccc3O2)cc1 (centres undefined) | 5 | -6 | 9 | 19758* | -3 | 9
CC(C)(C)OC(=O)NCCCc1ccc2c(c1)[C@]1(CCC[C@@H](OCc3ccccc3)[C@@H]1NC(=O)CCc1ccccc1)C(=O)N2Cc1ccccc1 | . | . | . | . | 24 | .
COCCNC(=O)c1nn2cccnc2c1Cl | 2 | 0 | 1 | 19754* | 3 | -2
CCCCC(=O)NC(NC(=S)N1CCOCC1)C(Cl)(Cl)Cl (centres undefined) | -1 | -2 | ? | 23068* | 2 | 2
CCOC(=O)c1ccc(NC(=O)C(CC)(CC)C(=O)OCC)cc1 | 3 | 2 | -4 | 18219* | 6 | -9
Cn1c(SCc2nc3ccccc3[nH]2)nnc1-c1cccs1 | -3 | -1 | ? | 23403* | -13 | 0
COc1cccc(C(=O)Nc2c(C(N)=O)oc3ccccc23)c1 | -8 | 4 | 0 | 5839 | 10 | -4
CCCc1cc(-c2n[nH]c(=S)n2-c2cccc(C)c2)cs1 | 2 | -4 | -1 | 4216 | 5 | 0

High-throughput results as filed in PubChem.
